# Results as given in PubChem BioAssay (NCATS).
# Where “and” joins values, the source holds several entries; their conditions need not be identical. Equal entries are not always repeated. Results filed as inconclusive are left out. Entries that show only a call come without a potency. A structure can be active in one record and inactive in another. Calls of active or inactive are those of the source. Unless noted, calls come from the whole dose curve; as a rule, active = well fitted curve in either direction with a large enough effect (not every such curve was filed as active); inconclusive = small, poorly fitted or top-dose-only effect, or another doubt; inactive = flat fitted curve, though single readings scatter.
# Columns and labels:
# [1] = AP1 Signaling Pathway (AID 357);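 note: ME-180 reporter cells stimulated with EGF at its EC50 level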
# Method in brief: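 Titration-series screen for positive or negative modulators of EC50 EGF-induced signaling in ME-180 cells carrying an AP-1-driven beta-lactamase reporter. After 5 hours at 37 degrees Celsius, CCF4 460nm/530nm emission ratio gave %Activity; AC50 values derived.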
# [2] = target: Cytochrome P450 1A2 (Homo sapiens) (UniProt P05177); assay: p450-cyp1a2 (AID 410; calls by dose curve; note: potency is the fitted concentration of half-maximal effect)
# Method in brief: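 Luminescent demethylation readout: Luciferin-ME (100uM, equal to Km) turned over by 20nM CYP1A2 for 60 min at room temperature after NADPH regeneration addition, following 10 min compound preincubation. Normalization used 57 uM furafylline as full inhibition.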
# [3] = NFAT Signaling Pathway (AID 444); conditions: Jurkat NFAT-bla M1, carbachol, beta-lactamase ratio, 5 h;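 note: carbachol stimulus at about its EC50 of 1 µM final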
# Method in brief: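 Jurkat cells with NFAT-driven β-lactamase reporter and co-expressed M1 receptor, stimulated with carbachol (final 1 uM, ~EC50), compound titration, 5 h at 37 °C. CCF4 loaded 1 h at RT; 460/530 nm ratio gave %activity and AC50.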
# [4] = Stat Signaling Pathway (AID 446);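 note: ME-180 cervical cancer cells given 40 pM IL-6 alongside compound; SIE-controlled beta-lactamase reporter measured as 460/530 nm FRET emission ratio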
# Method in brief: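 Overnight-plated ME-180 cells bearing a STAT Inducible Element beta-lactamase reporter; 5 h co-exposure to compound and 40 pM IL-6; values normalized to 300 pM IL-6 and 125 nM JAK inhibitor controls.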
# [5] = target: Glucocorticoid receptor (Homo sapiens) (UniProt P04150); assay: GR-GFP Redistribution (AID 450;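 active = compounds whose dose series gives a full or clear partial fitted curve of increased nuclear translocation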; note: potency is the fitted concentration of half-maximal effect); conditions: U2OS GR-GFP nuclear translocation, laser cytometry, 2 h
# [6] = target: Glucocorticoid receptor (Homo sapiens) (UniProt P04150); assay: GR-EFC Redistribution (AID 451; calls by dose curve; note: potency is the fitted concentration of half-maximal effect); conditions: CHO-K1 GR-EFC translocation, beta-gal luminescence, 2 h
# Method in brief: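 CHO-K1 cells expressing nuclear EA and GR-ED fragments of b-gal; compounds titrated up to 46 uM final, 2 h at 37 C. GR nuclear translocation read as complemented b-gal luminescence after 1 h RT detection.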
# [7] = target: Mitogen-activated protein kinase 10 (Mus musculus) (UniProt Q61831); assay: JNK3 AlphaScreen Assay (AID 530);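 note: kinase came from lysate of stimulated human HepG2 cells; signal reports phosphorylation of biotinylated GST-cJun 1-79 at Ser73 with 10 µM ATP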
# Method in brief: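 Activity was read by AlphaScreen after JNK3-containing HepG2 lysate (cytokine pre-activated) phosphorylated biotinylated GST-cJun with 10 uM ATP at room temperature. Phospho-Ser73 cJun antibody with Protein-A acceptor beads provided detection.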
# [8] = target: 3',5'-cyclic-AMP phosphodiesterase 4B (Homo sapiens) (UniProt Q07343); assay: qHTS Assay for Inhibitors of PDE-IV (AID 607; active = well fitted activation curve with a large enough effect in the main read-out, with a control signal flat, not every such curve was filed as active)
# Method in brief: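 Live HEK293 cells with a modified cyclic nucleotide-gated (CNG) channel report intracellular cAMP via membrane-potential dye fluorescence (ex 535/em 590 nm). Endogenous PDE-IV was targeted. Compounds were tested at up to 22.9 uM final; RO 20-1724 100 uM served as control.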
# [9] = qHTS Assay for Lipid Storage Modulators (AID 1519; calls by dose curve); conditions: Drosophila S3 cells, BODIPY lipid droplet/cell ratio, laser cytometry, cells loaded with oleic acid; for activity change, negative = inhibition: at 25.7 µM (top of the series)
# Method in brief: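 Cells seeded at 5,000 per well were treated with compounds over a concentration series and loaded with oleic acid (400 uM, as added). Lipid droplet fluorescence (488 nm excitation, 500-530 nm channel) was read by laser-scanning cytometry and normalized to 20 uM Triacsin C.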
# [10] = target: Cytochrome P450 3A4 (Homo sapiens) (UniProt P08684); assay: qHTS Assay for Activators of Cytochrome P450 3A4 (AID 885; active = well fitted curve in the direction sought with a large enough effect; an effect the other way counts as inactive or inconclusive; note: nearly all actives have a fitted effect of over 65% in size)
# Method in brief: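 Using 20nM recombinant human CYP3A4 in potassium phosphate (200mM), substrate Luciferin-PPXE at 25uM, luminescent luciferin detection followed a 60-min RT NADPH reaction; data scaled to 57 uM ketoconazole.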
# [11] = target: Cytochrome P450 2D6 (Homo sapiens) (UniProt P10635); assay: qHTS Assay for Inhibitors and Substrates of Cytochrome P450 2D6 (AID 891; active = well fitted curve in the direction sought with a large enough effect; an effect the other way counts as inactive or inconclusive;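 note: luciferin methyl ether substrate demethylated by CYP2D6 with NADPH regeneration; nearly all actives have a fitted effect of over 60% in size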)
# Method in brief: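 Luminescent read-out of luciferin formed by 5 nM human CYP2D6 demethylating 30 uM Luciferin-ME EGE (Km level) over 60 min at room temperature after NADPH regeneration addition. Data normalized to full inhibition by 1.43 uM quinidine.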
# [12] = target: ATP-dependent 6-phosphofructokinase (Trypanosoma brucei brucei) (UniProt O15648); assay: qHTS Assay to Find Inhibitors of T. brucei phosphofructokinase: hit validation (AID 492961; active = well fitted curve in the direction sought with a large enough effect; an effect the other way counts as inactive or inconclusive;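 note: luminescence reports ADP formed as PFK phosphorylates fructose-6-phosphate with ATP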)
# Method in brief: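 Inhibition of parasite PFK is measured as reduced ADP formation, quantified via luciferase after ATP depletion. Assay used 0.1 mM ATP, 0.5 mM F6P, 1.25 nM enzyme, 45 min incubation.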
# [13] = qHTS profiling for inhibitors of Plasmodium falciparum proliferation (AID 504749; active = well fitted curve in the direction sought with a large enough effect; an effect the other way counts as inactive or inconclusive; note: nearly all actives have a fitted effect of over 60% in size); conditions: P. falciparum in erythrocytes, SYBR Green DNA, 72 h, at 12.8 µM (top of the series)
# Method in brief: (§1)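 Each compound contacts P. falciparum-infected red blood cells for 72 h at 37 C; lysis buffer (Tris, EDTA, saponin, Triton X, SYBR Green I) is added and fluorescence measured next morning; values normalized to controls.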
# CP203 = assay: as above; conditions: P. falciparum in erythrocytes, SYBR Green DNA, 72 h; series mostly up to 28.7 µM
# Method in brief: as §1
# CP215 = assay: as above; conditions: P. falciparum in erythrocytes, SYBR Green DNA, 72 h; series mostly up to 28.7 µM
# Method in brief: as §1
# CP262 = assay: as above; conditions: P. falciparum in erythrocytes, SYBR Green DNA, 72 h; series mostly up to 28.7 µM
# Method in brief: as §1
# CP268 = assay: as above; conditions: P. falciparum in erythrocytes, SYBR Green DNA, 72 h; series mostly up to 28.7 µM
# Method in brief: as §1
# CP297 = assay: as above; conditions: P. falciparum in erythrocytes, SYBR Green DNA, 72 h; series mostly up to 28.7 µM
# Method in brief: as §1
# [14] = measured here: cell count channel max response
# [15] = measured here: lipid channel max response
# Chain of Glucocorticoid receptor (Homo sapiens) (P04150 whole entry, looked up, the tested form may be a part): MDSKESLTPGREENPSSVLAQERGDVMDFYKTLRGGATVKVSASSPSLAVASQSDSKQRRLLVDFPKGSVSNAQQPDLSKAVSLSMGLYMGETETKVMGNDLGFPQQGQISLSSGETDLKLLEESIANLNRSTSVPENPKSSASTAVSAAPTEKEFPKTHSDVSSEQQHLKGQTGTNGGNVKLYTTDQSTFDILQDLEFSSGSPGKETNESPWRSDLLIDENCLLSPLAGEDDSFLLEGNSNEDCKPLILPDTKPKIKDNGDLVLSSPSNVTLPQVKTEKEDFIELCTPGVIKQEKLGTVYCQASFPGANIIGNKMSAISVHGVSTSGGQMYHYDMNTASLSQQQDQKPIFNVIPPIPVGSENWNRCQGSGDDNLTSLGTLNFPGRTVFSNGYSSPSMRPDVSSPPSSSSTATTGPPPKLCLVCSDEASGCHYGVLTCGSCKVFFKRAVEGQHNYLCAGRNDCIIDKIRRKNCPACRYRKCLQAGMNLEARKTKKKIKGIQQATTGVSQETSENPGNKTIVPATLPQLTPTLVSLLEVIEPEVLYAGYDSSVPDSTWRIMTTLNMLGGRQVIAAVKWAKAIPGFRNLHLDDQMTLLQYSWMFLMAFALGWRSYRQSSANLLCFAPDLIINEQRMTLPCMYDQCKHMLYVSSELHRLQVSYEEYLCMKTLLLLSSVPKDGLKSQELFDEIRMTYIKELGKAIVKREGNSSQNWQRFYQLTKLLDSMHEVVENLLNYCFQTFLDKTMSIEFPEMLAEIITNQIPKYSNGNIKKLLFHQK
# Chain of 3',5'-cyclic-AMP phosphodiesterase 4B (Homo sapiens) (Q07343 whole entry, looked up): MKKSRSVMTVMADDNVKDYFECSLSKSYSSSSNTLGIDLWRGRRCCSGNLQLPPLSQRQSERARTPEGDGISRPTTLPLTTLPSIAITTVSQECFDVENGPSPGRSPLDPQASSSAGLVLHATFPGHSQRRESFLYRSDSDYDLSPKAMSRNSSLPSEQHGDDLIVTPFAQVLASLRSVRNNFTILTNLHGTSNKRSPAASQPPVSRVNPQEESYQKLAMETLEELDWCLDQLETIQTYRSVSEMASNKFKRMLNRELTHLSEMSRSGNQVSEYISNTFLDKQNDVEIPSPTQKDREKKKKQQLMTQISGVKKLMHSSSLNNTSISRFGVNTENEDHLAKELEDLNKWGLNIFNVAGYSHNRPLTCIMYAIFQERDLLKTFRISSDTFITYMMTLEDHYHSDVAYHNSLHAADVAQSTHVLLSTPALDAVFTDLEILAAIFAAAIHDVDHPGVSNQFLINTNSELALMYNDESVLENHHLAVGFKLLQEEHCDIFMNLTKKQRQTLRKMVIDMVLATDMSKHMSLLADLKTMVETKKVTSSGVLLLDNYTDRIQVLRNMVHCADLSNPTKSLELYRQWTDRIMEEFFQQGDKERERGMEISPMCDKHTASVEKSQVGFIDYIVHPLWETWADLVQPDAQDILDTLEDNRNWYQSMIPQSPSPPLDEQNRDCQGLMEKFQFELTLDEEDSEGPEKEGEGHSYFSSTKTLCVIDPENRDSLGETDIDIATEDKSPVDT
# Chain of Cytochrome P450 1A2 (Homo sapiens) (P05177 whole entry, looked up): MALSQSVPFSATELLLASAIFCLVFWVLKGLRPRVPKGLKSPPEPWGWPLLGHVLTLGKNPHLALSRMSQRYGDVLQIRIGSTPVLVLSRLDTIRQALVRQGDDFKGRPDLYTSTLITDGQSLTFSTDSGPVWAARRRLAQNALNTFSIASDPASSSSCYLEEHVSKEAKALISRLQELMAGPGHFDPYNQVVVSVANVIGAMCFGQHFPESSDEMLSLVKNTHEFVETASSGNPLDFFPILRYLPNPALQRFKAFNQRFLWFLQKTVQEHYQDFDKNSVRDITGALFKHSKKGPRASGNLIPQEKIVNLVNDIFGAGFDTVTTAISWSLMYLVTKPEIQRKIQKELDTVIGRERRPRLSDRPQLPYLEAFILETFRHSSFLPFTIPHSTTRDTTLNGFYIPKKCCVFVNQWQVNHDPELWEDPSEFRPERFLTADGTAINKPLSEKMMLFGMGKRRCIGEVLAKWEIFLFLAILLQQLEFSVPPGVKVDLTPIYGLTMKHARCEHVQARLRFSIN
# Chain of Cytochrome P450 3A4 (Homo sapiens) (P08684 whole entry, looked up): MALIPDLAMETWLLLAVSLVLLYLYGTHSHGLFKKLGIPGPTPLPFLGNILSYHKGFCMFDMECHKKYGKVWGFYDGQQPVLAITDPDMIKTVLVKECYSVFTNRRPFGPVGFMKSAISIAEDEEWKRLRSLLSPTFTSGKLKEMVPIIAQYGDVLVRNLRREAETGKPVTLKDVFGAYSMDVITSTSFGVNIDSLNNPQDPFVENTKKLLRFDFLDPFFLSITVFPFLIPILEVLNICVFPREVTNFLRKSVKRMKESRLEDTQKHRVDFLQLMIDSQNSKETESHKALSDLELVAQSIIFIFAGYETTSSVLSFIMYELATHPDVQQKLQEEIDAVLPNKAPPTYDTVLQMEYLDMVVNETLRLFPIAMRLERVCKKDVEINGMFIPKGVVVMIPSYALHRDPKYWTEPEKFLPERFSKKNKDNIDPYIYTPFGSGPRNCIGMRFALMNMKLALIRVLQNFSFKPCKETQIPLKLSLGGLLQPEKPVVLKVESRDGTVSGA
# Chain of ATP-dependent 6-phosphofructokinase (Trypanosoma brucei brucei) (O15648 whole entry, looked up): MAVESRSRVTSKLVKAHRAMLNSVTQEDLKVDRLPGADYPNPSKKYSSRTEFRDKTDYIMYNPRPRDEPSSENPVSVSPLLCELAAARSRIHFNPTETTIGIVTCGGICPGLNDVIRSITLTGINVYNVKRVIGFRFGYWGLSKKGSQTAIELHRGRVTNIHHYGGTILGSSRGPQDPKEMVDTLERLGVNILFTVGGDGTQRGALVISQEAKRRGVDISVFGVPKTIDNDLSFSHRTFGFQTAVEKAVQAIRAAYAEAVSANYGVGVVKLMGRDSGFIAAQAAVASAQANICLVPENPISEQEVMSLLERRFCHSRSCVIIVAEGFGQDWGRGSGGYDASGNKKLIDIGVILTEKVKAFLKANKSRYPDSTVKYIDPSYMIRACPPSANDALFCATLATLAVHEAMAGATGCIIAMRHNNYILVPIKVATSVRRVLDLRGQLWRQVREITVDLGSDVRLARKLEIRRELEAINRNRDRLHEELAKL
# Chain of Cytochrome P450 2D6 (Homo sapiens) (P10635 whole entry, looked up): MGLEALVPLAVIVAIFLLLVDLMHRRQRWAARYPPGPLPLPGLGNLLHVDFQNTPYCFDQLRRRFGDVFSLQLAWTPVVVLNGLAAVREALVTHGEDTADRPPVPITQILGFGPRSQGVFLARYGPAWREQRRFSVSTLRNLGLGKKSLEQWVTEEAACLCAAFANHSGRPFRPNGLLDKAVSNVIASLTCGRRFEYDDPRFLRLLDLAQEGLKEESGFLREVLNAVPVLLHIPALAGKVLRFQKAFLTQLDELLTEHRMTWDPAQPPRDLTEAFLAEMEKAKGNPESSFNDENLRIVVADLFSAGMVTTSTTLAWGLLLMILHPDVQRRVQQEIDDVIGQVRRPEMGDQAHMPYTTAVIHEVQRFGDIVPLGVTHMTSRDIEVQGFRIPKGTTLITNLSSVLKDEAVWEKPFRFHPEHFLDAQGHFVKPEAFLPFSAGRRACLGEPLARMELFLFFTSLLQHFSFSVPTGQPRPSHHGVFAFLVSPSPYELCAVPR
smiles,measurement,setting,value
CC(C)[C@@]1(NC(=O)[C@@H]2C[C@H]3c4cccc5[nH]cc(c45)C[C@@H]3N(C)C2)O[C@]2(O)[C@H]3CCCN3C(=O)CN2C1=O,outcome,[1],inactive
same,Potency,[2],inactive
same,"activity change, negative = inhibition",[3]; at 17.2 µM (top of the series),-1.94% (inactive)
same,outcome,[4],inactive
same,Potency,[5],> 20.6 µM (inactive)
same,Potency,[6],> 20.6 µM (inactive)
same,outcome,[7],inactive
same,Potency,[8],inactive
same,"activity change, negative = inhibition",[9],1.9% (inactive)
same,max response,[9]; [14],8.08%
same,max response,[9]; [15],10.3%
COc1ccc2c(c1OC)C(=O)O[C@H]2[C@H]1c2cc3c(cc2CCN1C)OCO3,outcome,[1],inactive
same,Potency,[2],25.1 µM (active) and inactive and 31.6 µM (active)
same,"activity change, negative = inhibition",[3]; at 17.2 µM (top of the series),-1.79% (inactive)
same,"activity change, negative = inhibition",[3]; at 38 µM (top of the series),9.14% (inactive)
same,outcome,[4],inactive
same,outcome,[7],inactive
same,Potency,[8],inactive
same,Potency,[10],inactive
same,Potency,[11],inactive
same,"activity change, negative = inhibition",[9],3% (inactive)
same,max response,[9]; [14],-6.69%
same,max response,[9]; [15],-2.42%
COc1ccc(C[C@H]2c3cc(OC)c(OC)cc3CCN2C)cc1OC,outcome,[1],inactive
same,Potency,[2],inactive
same,"activity change, negative = inhibition",[3]; at 17.2 µM (top of the series),-1.22% (inactive)
same,outcome,[4],inactive
same,Potency,[5],> 20.6 µM (inactive) and > 46 µM (inactive)
same,outcome,[7],inactive
same,Potency,[8],inactive
same,"activity change, negative = inhibition",[9],1.88% (inactive)
same,max response,[9]; [14],10%
same,max response,[9]; [15],12.8%
C[C@H](N)[C@@H](O)c1ccccc1,outcome,[1],inactive
same,Potency,[2],inactive
same,"activity change, negative = inhibition",[3]; at 17.2 µM (top of the series),10.1% (inactive)
same,outcome,[4],inactive
same,Potency,[5],> 20.6 µM (inactive)
same,outcome,[7],inactive
same,Potency,[8],inactive
same,"activity change, negative = inhibition",[9],1.99% (inactive)
same,max response,[9]; [14],17%
same,max response,[9]; [15],20.5%
same,Potency,[12],inactive
same,"activity, negative = inhibition",[13]; parasite line A,-2.43% (inactive)
same,"activity, negative = inhibition",[13]; parasite line B,9.04% (inactive)
same,Potency,CP203,inactive
same,Potency,CP215,inactive
same,Potency,CP262,inactive
same,Potency,CP268,inactive
same,Potency,CP297,inactive
C/C=C1\C[C@H](C)[C@@](O)(CO)C(=O)OCC2=CCN3CC[C@@H](OC1=O)[C@@H]23,outcome,[1],inactive
same,Potency,[2],inactive
same,outcome,[4],inactive
same,Potency,[5],> 20.6 µM (inactive)
same,Potency,[6],> 20.6 µM (inactive)
same,outcome,[7],inactive
same,Potency,[8],inactive
same,"activity change, negative = inhibition",[9],0.17% (inactive)
same,max response,[9]; [14],4.82%
same,max response,[9]; [15],5.25%
CCN[C@]1(c2cccs2)CCCCC1=O,outcome,[1],inactive
same,"activity change, negative = inhibition",[3]; at 17.2 µM (top of the series),-19.9% (inactive)
same,outcome,[4],inactive
same,Potency,[5],> 20.6 µM (inactive)
same,Potency,[6],> 20.6 µM (inactive)
same,outcome,[7],inactive
same,Potency,[8],inactive
same,"activity change, negative = inhibition",[9],0.601% (inactive)
same,max response,[9]; [14],-13.4%
same,max response,[9]; [15],-12.8%
same,Potency,[12],inactive
same,"activity, negative = inhibition",[13]; parasite line A,-1.5% (inactive)
same,"activity, negative = inhibition",[13]; parasite line B,-1.41% (inactive)
same,Potency,CP203,inactive
same,Potency,CP215,inactive
same,Potency,CP262,inactive
same,Potency,CP268,inactive
same,Potency,CP297,inactive
